According to PubChem BioAssay (NCATS):
Inconclusive results are not listed. Active and inactive are the calls of the source. The call rests on the fitted dose curve; in most records, active means well fitted curve in the direction sought with a large enough effect; inconclusive means small, poorly fitted or top-dose-only effect, or another doubt; inactive means no such curve, though single readings can be large; an effect the other way counts as inactive or inconclusive.

How the values were obtained:
[1] = molecular target: Glutathione peroxidase 1 (Homo sapiens) (UniProt P07203); assay: Primary qHTS Assay for Inhibitors of Recombinant Selenoprotein Glutathione Peroxidase 1 (GPX1) (AID 1845191); further: nearly all actives have a fitted effect of over 65% in size; on activity, negative = inhibition: on the % scale 0 is the no-effect control and ±100 the full control effect
Procedure, shortened: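 Recombinant GPX1 (10 nM final) was preincubated with compound for 30 min at room temperature, then reacted with 1 mM GSH, 0.5 mM CHP, 0.5 mM NADPH and 100 nM glutathione reductase; NADPH fluorescence (340/450 nm) was read at 0 and 15 min.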

[2] = molecular target: Phospholipid hydroperoxide glutathione peroxidase GPX4 (Homo sapiens) (UniProt P36969); assay: Primary qHTS Assay for Inhibitors of Recombinant Selenoprotein Glutathione Peroxidase 4 (GPX4) (AID 1845192); further: nearly all actives have a fitted effect of over 65% in size; on activity change, negative = inhibition: series mostly up to about 50 µM; on the % scale 0 is the no-effect control and ±100 the full control effect
Procedure, shortened: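 GR-coupled readout: 100 nM GR, 1 mM GSH, 0.5 mM NADPH; NADPH fluorescence (ex 340/em 450 nm) read at t=0 and after 15 min RT. GPX4 200 nM, preincubated 30 min with compound; substrate 0.5 mM CHP.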

[3] = molecular target: Luciferin 4-monooxygenase (Photinus pyralis) (UniProt P08659); assay: Primary firefly luciferase (FLuc) qHTS assay for identification of artifact compounds. (AID 1845220); further: nearly all actives have a fitted effect of over 60% in size;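 on activity change, negative = inhibition: series mostly up to about 54 µM; plate controls were DMSO vehicle for no effect and no enzyme for full effect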
Procedure, shortened: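 Reaction readout was CCD-imaged luminescence, taken 5 min after adding 10 nM purified firefly enzyme to compound-treated wells holding 10 uM luciferin and ATP in pH 7.6 buffer.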

[4] = Primary fluorescence-based thiol-reactive (MSTI) qHTS assay for identification of artifact compounds. (AID 1845221); further: nearly all actives have a fitted effect of over 65% in size; further: potency means the concentration at half of the fitted maximal effect;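 on activity change, negative = thiol reactive: series mostly up to about 54 µM; thiol-reactive compounds lower the probe fluorescence signal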
Procedure, shortened: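 Thiol-reactive compounds detected by quenching of 4 uM MSTI fluorescence (525/598 nm) after 1 h room-temperature dark incubation in PBS pH 7.4, 2% DMSO. qHTS titration; percent inhibition Hill-fitted against Acetyl-MSTI/MSTI controls.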

[5] = test system: Nanoluciferase (engineered Oplophorus gracilirostris luciferase); assay: Primary Nanoluciferase (NLuc) qHTS assay for identification of artifact compounds. (AID 1845222);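 further: NLuc secreted into diluted conditioned medium of S16 cells; series mostly up to about 54 µM; 0% = DMSO and -100% = no enzyme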
Procedure, shortened: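 Concentration-response data were obtained by luminescence after 5 min with Nano-Glo substrate at 1:100. The enzyme was diluted S16 NLuc-expressing cell medium, preincubated with compound for 15 min at RT. Curves were fitted with a 4-parameter Hill model.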

[6] = Primary redox qHTS assay for identification of artifact compounds. (AID 1845223);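 further: 0% = DMSO and 100% = reference compound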
Procedure, shortened: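 Amplex Red (25 uM) and HRP (250 mU/mL) in HBSS, with compounds for 15 min, then 250 uM DTT for 30 min, room temperature, dark. Fluorescence 525/598 nm read; normalized to DMSO and 10 uM DA3003; Hill fit.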

Phospholipid hydroperoxide glutathione peroxidase GPX4 (Homo sapiens), sequence (P36969 whole entry, looked up): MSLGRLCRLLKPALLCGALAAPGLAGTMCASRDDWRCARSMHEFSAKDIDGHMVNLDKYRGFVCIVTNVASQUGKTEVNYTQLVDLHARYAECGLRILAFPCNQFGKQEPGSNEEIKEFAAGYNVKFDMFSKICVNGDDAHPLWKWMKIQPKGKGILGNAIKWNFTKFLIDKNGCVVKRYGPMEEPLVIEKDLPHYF
Glutathione peroxidase 1 (Homo sapiens), sequence (P07203 whole entry, looked up): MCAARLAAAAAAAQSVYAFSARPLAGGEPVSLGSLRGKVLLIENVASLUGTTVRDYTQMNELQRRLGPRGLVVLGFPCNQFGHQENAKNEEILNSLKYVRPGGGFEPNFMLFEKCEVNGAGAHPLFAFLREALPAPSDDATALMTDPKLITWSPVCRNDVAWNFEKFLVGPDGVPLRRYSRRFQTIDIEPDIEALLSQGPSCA

O=C(O)c1cc(O[C@@H]2O[C@H](CO[C@@H]3OC[C@@H](O)[C@H](O)[C@H]3O)[C@@H](O)[C@H](O)[C@H]2O)c2ccccc2c1O
active: Potency [4] 3.67 µM
inactive: Potency [1] | Potency [2] | Potency [3] | Potency [5]

CC(C(=O)O)C1CCC2(C)C3C(=O)C=C4C(CCC(=O)C4(C)C)C3(C)CCC12C (configuration not stated)
inactive: Potency [1] | Potency [2] | Potency [3] | Potency [4] | Potency [5]

O=C(NCc1ccc(OC(F)(F)F)cc1)C1c2ccccc2C(=O)N1C1CCOCC1 (configuration not stated)
inactive: Potency [1] | Potency [2] | Potency [3] | Potency [4] | Potency [5]

CC1CC(=O)C2=C(O1)OC1(C)CCC3C(C)(C)C=CC(=O)C3(C)C1C2 (configuration not stated)
active: Potency [4] 7.36 µM
inactive: Potency [1] | Potency [2] | Potency [3] | Potency [5]

CC(=O)N1CCN(NC(=O)c2ccc(F)cc2)CC1
inactive: Potency [1] | Potency [2] | Potency [3] | Potency [4] | Potency [5]

COc1cc(-c2cccc(O)c2)cc2c1OCO2
active: Potency [4] 26.7 µM
inactive: Potency [1] | Potency [2] | Potency [3] | Potency [5]

CC1CC(O)C2(C)C(C(=O)O)=CCCC2C1(C)CCc1ccoc1 (configuration not stated)
inactive: Potency [1] | Potency [2] | Potency [3] | Potency [4] | Potency [5]

C/C(=C/CCC(CO)C1CCC2(C)C3CCC4C(C)(C)C(OC5OC(CO)C(O)C(O)C5O)CC(O)C45CC35CCC12C)COC1OC(CO)C(O)C(O)C1O (configuration not stated)
inactive: Potency [1] | Potency [2] | Potency [3] | Potency [4] | Potency [5]

COc1cc(/C=C/C(=O)OC[C@H]2O[C@H](O[C@]3(CO)O[C@H](CO)[C@@H](O)[C@@H]3O)[C@H](O)[C@@H](O)[C@@H]2O)cc(OC)c1O
inactive: Potency [1] | Potency [2] | Potency [3] | Potency [4] | Potency [5] | Potency [6]

C=C1CCC2C(OC(=O)C2(O)COC(C)=O)C2C(=C)C(O)CC12 (configuration not stated)
active: Potency [4] 7.36 µM
inactive: Potency [1] | Potency [2] | Potency [3] | Potency [5] | Potency [6]

CC1=C(C)C(=O)OC(C(C)(O)C2CCC3C4CC=C5CC(OC6OC(COC7OC(CO)C(O)C(O)C7O)C(O)C(O)C6O)CC(O)C5(C)C4CCC32C)C1 (configuration not stated)
inactive: Potency [1] | Potency [2] | Potency [3] | Potency [4] | Potency [5]

CC/C=C\C[C@H]1C(=O)C=C[C@@H]1CCCCCCCC(=O)O
inactive: Potency [1] | Potency [2] | Potency [3] | Potency [4] | Potency [5]

COc1cc(C/C(=C/NC(C)=O)N(CC(=O)Cc2ccccc2)C(C)=O)cc2c1OCO2
inactive: Potency [1] | Potency [2] | Potency [3] | Potency [4] | Potency [5]

CC(=O)OC1C(O)C(C)=C(CCC(C)CC(=O)O)C2(C)CCCC(C)(C)C12 (configuration not stated)
inactive: Potency [1] | Potency [2] | Potency [3] | Potency [4] | Potency [5]

COCCN(C)Cc1ccc2nc3sc(C(=O)N(C)C4CCCCC4)cn3c2c1
inactive: Potency [1] | Potency [2] | Potency [3] | Potency [4] | Potency [5]

COC(=O)C1=C[C@@H](O)[C@@H](O)[C@H](O[C@@H]2O[C@H](COC(=O)/C=C/c3ccccc3)[C@@H](O)[C@H](O)[C@H]2O)C1
inactive: Potency [1] | Potency [2] | Potency [3] | Potency [4] | Potency [5] | Potency [6]

OCC1OC(Oc2cc(O)c3c(c2)OC(c2ccc(O)cc2)C(O)C3)C(O)C1O (configuration not stated)
inactive: Potency [1] | Potency [2] | Potency [3] | Potency [4] | Potency [5] | Potency [6]

CN1C(=O)c2ccccc2-n2c(nc3ccccc3c2=O)[C@@]12O[C@H]2c1ccccc1
inactive: Potency [1] | Potency [2] | Potency [3] | Potency [4] | Potency [5]

C=C[C@](C)(CC/C=C(\C)C(=O)O)O[C@@H]1OC[C@H](O)[C@H](O)[C@H]1O
active: Potency [4] 7.36 µM
inactive: Potency [1] | Potency [2] | Potency [3] | Potency [5]

C=CC(C)(O)CC/C=C(/C)C(=O)OC1C(OC2OCC(OC3OC(CO)C(O)C(O)C3O)C(OC3OCC(O)C(OC4OC(C)C(O)C(O)C4O)C3O)C2O)COC(OC(=O)C23CCC(C)(C)CC2C2=CCC4C5(C)CCC(OC6OC(CO)C(OC7OC(CO)C(O)C(OC8OCC(O)C(O)C8O)C7O)C(O)C6O)C(C)(C)C5CCC4(C)C2(C)CC3O)C1O (configuration not stated)
inactive: activity, negative = inhibition [1] -7.71% [at 9.52 µM] | outcome [2] inactive [at 9.73 µM] | activity change, negative = inhibition [3] 3.07% [at 6.45 µM] | activity change, negative = thiol reactive [4] 146% [at 6.41 µM] | activity, negative = inhibition [5] 2.49% [at 6.45 µM] | redox activity (% of DA3003) [6] 3.8% [at 6.41 µM]

CC1(C)C[C@H]2C3=CCC4[C@@]5(C)CC[C@H](O[C@H]6O[C@H](C(=O)O)[C@@H](O)[C@H](O)[C@H]6O[C@H]6O[C@H](CO)[C@@H](O)[C@H](O)[C@H]6O[C@@H]6O[C@H](CO)[C@@H](O)[C@H](O)[C@H]6O)[C@](C)(CO)C5CC[C@@]4(C)[C@]3(C)CC[C@@]2(C)[C@H](O[C@@H]2OC[C@H](O)[C@H](OC3O[C@H](CO)[C@@H](O)[C@H](O)[C@H]3O)[C@H]2O)[C@@H]1O (some centres not stated)
inactive: activity, negative = inhibition [1] 0.367% [at 9.52 µM] | outcome [2] inactive [at 9.73 µM] | outcome [3] inactive [at 11.6 µM] | activity change, negative = thiol reactive [4] 48.1% [at 11.5 µM] | activity, negative = inhibition [5] 4.18% [at 11.6 µM]

O=C(O)C[C@H]1CCC(=O)[C@@H]1C/C=C\CCOC1OC(CO)C(O)C(O)C1O (some centres not stated)
active: Potency [4] 7.36 µM
inactive: Potency [1] | Potency [2] | Potency [3] | Potency [5] | Potency [6]

COc1cc(/C=C/C(=O)O[C@H]2[C@H](OC(=O)/C=C/c3cc(OC)c(O)c(OC)c3)O[C@H](CO[C@@H]3O[C@H](CO)[C@@H](O)[C@H](O)[C@H]3O)[C@@H](O)[C@@H]2O)ccc1O
inactive: Potency [1] | Potency [2] | Potency [3] | Potency [4] | Potency [5]

CC1(C)CC2C3=CCC4C5(C)CCC(OC6OC(CO)C(O)C(OC7OC(CO)C(O)C(OC8OC(CO)C(O)C(OC9OC(COC%10OC(CO)C(O)C(O)C%10O)C(O)C(O)C9O)C8O)C7O)C6O)C(C)(C)C5CCC4(C)C3(C)CCC2(C(=O)O)CC1O (configuration not stated)
inactive: activity, negative = inhibition [1] -11.7% [at 9.52 µM] | outcome [2] inactive [at 9.73 µM] | activity change, negative = inhibition [3] -5.47% [at 11.6 µM] | activity change, negative = thiol reactive [4] 31.3% [at 11.5 µM] | activity, negative = inhibition [5] 0.268% [at 11.6 µM] | redox activity (% of DA3003) [6] 10.1% [at 11.5 µM]
